MCF10A rerep: inducers of DNA re-replication in MCF 10A breast cells | 2.9% of 350,000 active | AID 624296 | Potency, µM (top dose mostly 46.1 µM), inactives show top-dose activity, positive = re-replication, usual class: activators | MCF 10A DNA re-replication, Hoechst nuclear intensity, 48 h; also: potency is read from the fitted curve at half-maximal effect; % of control where 0% means no effect; nearly all actives have a fitted effect of over 50% in size
SW480 rerep: inducers of DNA re-replication in SW480 colon cancer cells. SW480 DNA re-replication, Hoechst DNA content imaging, 48 h. 1.8% of 340,000 active. Potency, µM (doses to about 46.1 µM), inactives show at the highest dose re-replication activation, actives largely listed as activators. AID 624297; also: potency is read from the fitted curve at half-maximal effect; % of control where 0% means no effect; nearly all actives have a fitted effect of over 55% in size
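SW480 cells exposed to compounds for 48 hr at 37 C, 5% CO2, then Hoechst-stained 40 min. Nuclear DNA content imaged by fluorescence scanning (405 nm excitation, 500-530 nm emission); re-replication scored as increased high-intensity nuclei.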
KB-3-1 tox: KB-3-1 parental cell cytotoxicity. KB-3-1 viability, CellTiter-Glo ATP luminescence, 72 h. Potency, µM (highest dose often 46.1 µM), most hits filed as cytotoxic. 1.4% of 400,000 active. AID 1347075; also: potency is read from the fitted curve at half-maximal effect; % is scaled to controls: 0 for no effect and ±100 for the full control effect; nearly all actives have a fitted effect of over 60% in size
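Using CellTiter-Glo luminescence, growth of non-resistant KB-3-1 adenocarcinoma cells is assessed 72 h after pin-tool compound addition at 37 °C. Normalized responses across the concentration series yield fitted curves.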
DRD3 antagonist: antagonists of human D3 dopamine receptor | P35462 | D3R cells, DiscoveRx beta-arrestin luminescence, antagonist mode; active compounds read low | max response, negative = inhibition, % | 2.5% of 360,000 active | AID 652054; in the data active = max response below about -50%; inconclusive = no clear call, values can overlap the other calls; also: % is scaled to controls: 0 for no effect and ±100 for the full control effect
Target sequence (P35462 whole entry, looked up): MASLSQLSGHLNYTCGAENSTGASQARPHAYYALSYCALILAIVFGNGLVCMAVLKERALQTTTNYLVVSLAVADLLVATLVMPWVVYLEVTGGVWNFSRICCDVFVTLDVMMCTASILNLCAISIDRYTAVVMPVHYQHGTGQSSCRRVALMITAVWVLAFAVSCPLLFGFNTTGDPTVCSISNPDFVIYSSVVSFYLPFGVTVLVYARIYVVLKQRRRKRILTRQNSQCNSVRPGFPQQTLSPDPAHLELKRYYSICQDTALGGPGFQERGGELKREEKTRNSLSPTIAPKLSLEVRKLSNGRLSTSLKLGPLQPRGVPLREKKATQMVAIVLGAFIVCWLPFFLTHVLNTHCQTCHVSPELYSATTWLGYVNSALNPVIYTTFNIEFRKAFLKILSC
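Cells expressing the human receptor were seeded at 1500 cells/well, incubated overnight at 37 degrees C in 5% CO2, then exposed to library compounds with dopamine controls for 90 minutes at 37 degrees C before luminescent detection.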
D3 ag: activates the human D3 dopamine receptor | max activation, % | P35462 | 0.58% of 410,000 active | AID 652048 | D3R DiscoveRx beta-arrestin cells, luminescence, 90 min; in the data active = max activation above about 30%; also: 0% is about no effect
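Agonist mode: compounds and dopamine controls were applied to plated cells for 90 min at 37 degrees C after an overnight attachment at 1500 cells/well. Luminescent read-out followed 30 - 60 minutes at room temperature with DiscoveRx detection reagent.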
KB-V1 cytotox: kills drug-selected multidrug resistant KB-V1 cells. KB-V1 MDR cells viability, CellTiter-Glo, 72 h. Potency, µM (series often up to 46.1 µM), usual class: cytotoxic. 3.4% of 400,000 active; also: potency is read from the fitted curve at half-maximal effect; % is scaled to controls: 0 for no effect and ±100 for the full control effect; nearly all actives have a fitted effect of over 60% in size
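Cells of the MDR subline KB-V1 are plated, dosed with compound at multiple concentrations, and incubated 72 h at 37 degrees C; CellTiter-Glo is then added and luminescence read after 10 min.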
* hit, by the source's call; i = inactive; ? = inconclusive; . = no result shown; [ ] = dose if it differs, or a comment. The list is not random: actives were taken first. Their share in the collection is about 8.9%. Unless noted, calls follow the shape of the dose curve; as a rule, active = well fitted curve in the direction sought with a large enough effect; inconclusive = small, poorly fitted or top-dose-only effect, or another doubt; inactive = no such curve, though single readings can be large; an effect the other way counts as inactive or inconclusive.

SMILES	MCF10A rerep	SW480 rerep	KB-3-1 tox	DRD3 antagonist	D3 ag	KB-V1 cytotox
CCOCCCn1c(=O)c(NC(=O)c2ccc(OCC)cc2)c2n(c1=S)CCCCC2	0%	6%	i	-19	-1	8.2µM*
COc1ccc(CC(NC(C)=O)C(=O)NC2CCN(c3nc(C)cc(C)c3C#N)CC2)cc1OC (stereo unspecified)	0.58µM*	-9%	i	2	1	i
O=C(c1ccc2ncsc2c1)N1CCN(c2ccc(O)cc2)CC1	28%	0%[9.22 µM]	i	12	3	i
CCn1cc(C(=O)N2CCN(c3ccc(OC)cc3)CC2)c(=O)c2cc(S(=O)(=O)N(C)C3CCCCC3)ccc21	.	.	i	.	-4	i
Cc1ccc(CNCC(O)(c2ccc(F)cc2)c2ccc(F)cc2)cc1	?	?	i	-24	2	i
COc1ccc(NC(=O)c2c(N)c(C(=O)c3ccc(C)cc3)n3ccccc23)cc1OC	.	.	i	.	-16	i
Nc1ccc(-n2c(N)c(C(=O)NCc3ccc4c(c3)OCO4)c3nc4ccccc4nc32)cc1	16µM*	21µM*	i	-16	-4	i
CCN(CC)C(=O)[C@H]1C[C@H](CC(=O)NCCCOC)C(=O)N2CCc3c([nH]c4cc(CCC(=O)N(C)C)ccc34)[C@]12C	?	-60%	i	13	1	i
COCCCNC(=O)c1c(N)n(-c2ccc(S(N)(=O)=O)cc2)c2nc3ccccc3nc12	7.3µM*	9.2µM*	i	10	11	i
CC1(C)S[C@@H]2[C@H](NC(=O)[C@H](N)c3ccccc3)C(=O)N2[C@H]1C(=O)OC1OC(=O)c2ccccc21 (stereo partly specified)	1%	-43%	i	-67*	-34	i
O=C(NCCC(=O)N1CCCCCCC1)c1ccc(Br)cc1	9%	-7%	?	-7	-9	i
CN1CCN(S(=O)(=O)c2cccc(C(=O)Nc3nc(-c4ccccc4)cs3)c2)CC1	?	5%	?	?	-5	3.3µM*
COc1cc(/C=C(\C#N)c2nc3ccccc3s2)ccc1OCC(=O)Nc1ccccc1	6.5µM*	?	?	-26	3	9.2µM*
O=C(COC(=O)c1ccc2c(c1)C(=O)N(c1cccc3ncccc13)C2=O)c1ccc(Cl)cc1	6.5µM*	?	i	-3	-1	i
COc1ccc(CC(=O)NCC(c2ccc(OC)cc2)N(C)C)cc1 (stereo unspecified)	3.3µM*	?	i	2	-7	i
CCN1C(=NCCc2ccc(Br)cc2)N[C@@H](c2ccccc2)[C@H](C(=O)OC)[C@H]1C	-41%	13%	i	-88*	-50	i
CN(CC(=O)Nc1cccc(F)c1)CC(=O)Nc1cccc(S(=O)(=O)N2CCCCC2)c1	2%	1%	i	21	-1	i
Cc1ccc(C(C)C)c(OCC(=O)Nc2ccc(S(=O)(=O)Nc3onc(C)c3C)cc2)c1	.	.	i	.	-9	i
OCCNCC(O)CN1c2ccccc2Sc2ccccc21 (stereo unspecified)	-1%	4%[9.22 µM]	i	?	-29	i
COc1ccc(C(=O)c2ccc(Cl)c([N+](=O)[O-])c2)cc1	3.7µM*	0.82µM*	1.2µM*	-27	-21	?
CC(=O)NC(=C(Cl)Cl)S(=O)(=O)c1ccccc1	13µM*	12µM*	?	0	-15	?
C1=Cc2ccccc2/C1=C/c1ccc2c(c1)OCO2	.	.	i	.	.	i
C=CCN(CC=C)S(=O)(=O)c1ccc2nc(NC(=O)C(C)C)sc2c1	8.2µM*	?	3.7µM*	8	-11	?
OCCC1CN(CCCc2ccccc2)CCN1Cc1ccccc1 (stereo unspecified)	-9%	-14%	i	-82*	-21	i
C[C@@H](O)[C@H](N)C(=O)O	.	.	.	.	2	.
SMILES	MCF10A rerep	SW480 rerep	KB-3-1 tox	DRD3 antagonist	D3 ag	KB-V1 cytotox
C/C(=N/NC(=O)c1ccccn1)c1ccncc1	-10%	-5%	i	-17	-16	i
CNC(=O)COC(=O)/C=C/c1nc2ccccc2s1	0.65µM*	?	i	-8	0	i
CN1CCN(CCCNC(=O)c2cnn(-c3ccc(F)cc3)c2-n2cccc2)CC1	.	.	i	.	-7	i
Cc1sc2ncnc(N3CCC(C(=O)NNC(=O)COc4ccccc4Cl)CC3)c2c1C	4.1µM*	4%	i	48	30*	?
CCOc1ccc(Nc2cc(=O)oc3ccccc23)cc1	-3%	-3%	i	-14	-6	13µM*
CCCOCCOC(=O)c1[nH]c2c(c1C)C(=O)CC(c1cc(OC)ccc1OC)C2 (stereo unspecified)	?	3.7µM*	5.8µM*	-2	-3	5.8µM*
CN1CCN(CC(=O)N2c3ccccc3C(C)(c3ccccc3)CC2(C)C)CC1 (stereo unspecified)	?	21µM*	?	-17	-17	?
O=C(Nc1nc2ccccc2s1)C1CCCO1 (stereo unspecified)	-3%	0%	i	-10	0	i
COc1ccc(-c2nc(CSCC(=O)NC3CCCc4ccccc43)c(C)o2)cc1 (stereo unspecified)	16µM*	15%	i	11	4	?
c1ccc(Sc2ncnc3ccccc23)cc1	?	-2%	i	-1	2	i
COc1cccc(C(=O)Nc2ncc3c(n2)CC(c2ccc(OC)cc2OC)CC3=O)c1 (stereo unspecified)	2.3µM*	6.5µM*	?	?	0	5.2µM*
CCOc1ccc(NC(=O)c2oc3ccccc3c2NC(=O)C2CCCCC2)cc1	.	.	i	.	4	?
Cc1ccc(S(=O)(=O)Nc2ccc(N3CCN(C)CC3)nc2)cc1	?	37%	i	-59*	-16	i
CCC(=O)NC(c1ccc(C)cc1)c1cc(Cl)c2cccnc2c1O (stereo unspecified)	-13%	?	?	.	.	?
CC(C)c1ccc(S(=O)(=O)c2nnn3c2nc(N2CCCC2)c2sccc23)cc1	.	.	i	.	2	i
COc1cccc(/C=C/C(=O)c2c(O)cc(C)oc2=O)c1O	?	19%	?	-74*	1	i
O=C(/C=C/c1ccco1)NC(=S)Nc1ccc(N2CCOCC2)c(Cl)c1	?	5.2µM*	4.1µM*	-23	-8	?
O=C1CC(c2ccccc2)Cc2[nH]c(=O)c(-c3nc(-c4ccc(Cl)cc4)cs3)cc21 (stereo unspecified)	.	.	.	.	4	.
CCCc1nnc(NC(=O)CN2C(=O)c3ccccc3C2=O)s1	1%	-4%	i	1	-13	i
O=C(c1cc(COc2c(F)cccc2F)on1)N1CCC(c2ccncc2)CC1	?	-5%	23µM*	10	-3	?
C=C[C@]1(C)C=C2CC[C@H]3[C@@](C)(CCC[C@@]3(C)C(=O)O)[C@@H]2CC1	12%	-1%	i	8	-3	i
CC(C)(C)c1ccc(CC(=O)N2CCC2(C)C(=O)NCc2ccc(Cl)cc2)cc1 (stereo unspecified)	.	.	?	26	5	21µM*

Screening data deposited in PubChem BioAssay by National Center for Advancing Translational Sciences (NCATS).
